PubChem BioAssay AID624481 (The Scripps Research Institute Molecular Screening Center, 2012)
Active and inactive are the calls of the source. No stated cut-off is given here; in the data, active means inhibition above about 50%; inactive means the rest.

Target: Prolyl endopeptidase-like (Mus musculus) (UniProt Q8C167)
Assay: purified PREPL inhibitors, PREPL inhibitor project, biochemical, gel-based competitive ABPP, fluorescence, HTS hits (AID 624481)
Details: at 20 µM, stronger effect = higher value

Chain of Prolyl endopeptidase-like (Mus musculus) (Q8C167 whole entry, looked up): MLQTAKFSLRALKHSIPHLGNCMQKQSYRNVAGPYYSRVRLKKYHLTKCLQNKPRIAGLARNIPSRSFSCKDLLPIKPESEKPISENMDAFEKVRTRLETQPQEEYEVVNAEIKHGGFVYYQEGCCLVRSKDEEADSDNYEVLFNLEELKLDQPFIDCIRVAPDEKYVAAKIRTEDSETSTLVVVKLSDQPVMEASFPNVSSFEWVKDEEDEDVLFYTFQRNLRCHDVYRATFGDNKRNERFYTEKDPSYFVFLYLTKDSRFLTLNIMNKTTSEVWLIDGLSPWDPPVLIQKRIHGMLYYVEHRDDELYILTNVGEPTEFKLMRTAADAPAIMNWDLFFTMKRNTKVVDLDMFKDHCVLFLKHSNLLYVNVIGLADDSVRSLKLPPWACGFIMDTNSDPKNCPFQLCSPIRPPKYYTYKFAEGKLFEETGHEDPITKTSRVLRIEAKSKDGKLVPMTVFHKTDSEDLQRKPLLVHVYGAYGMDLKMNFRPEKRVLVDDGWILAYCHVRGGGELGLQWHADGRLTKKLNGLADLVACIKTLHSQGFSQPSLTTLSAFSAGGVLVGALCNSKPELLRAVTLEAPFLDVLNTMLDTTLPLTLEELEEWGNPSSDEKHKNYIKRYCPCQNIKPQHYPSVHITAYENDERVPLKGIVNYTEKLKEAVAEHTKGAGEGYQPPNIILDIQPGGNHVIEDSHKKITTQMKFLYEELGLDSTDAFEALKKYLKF

inhibition, inactive:
CN1CCN(C(=O)C2=C[C@@H](c3ccc(C(F)(F)F)cc3)C[C@@H](OCc3ccc(CO)cc3)O2)CC1 -83%
Cc1c(NCc2cc(Cl)cc(Cl)c2O)c(=O)n(-c2ccccc2)n1C -28%
C#CCOCCOCCOCCNc1nc(N2CCN(C(=O)CCCCCCCCCCNC(=O)Cn3cc(CCCCCN)nn3)CC2)nc(N2CCN(C(=O)CCCCCCCCCCNC(=O)[C@H](CO)n3cc(CCCSC)nn3)CC2)n1 31%
CN(C)c1ccc(N=C/C=C2\N(C)c3ccccc3C2(C)C)cc1 -78%
Cc1ccsc1C=NN=C1C(=O)Nc2ccccc21 -90%
CC(C)[C@@H]1CN=C(N)N1C[C@@H]1CCCN1C[C@H](C)N1C[C@@H](Cc2ccccc2)N(CCc2ccc(Cl)c(Cl)c2)C1=N -62%
CCCOc1ccccc1-n1sc2c(c1=S)-c1cc(OC)cc3c1N(C(=O)C3=O)C2(C)C -26%
Clc1ccc(-c2csc(=Nc3cccnc3)n2CCCn2ccnc2)cc1Cl -41%
C#CCOCCOCCOCCNc1nc(N2CCN(C(=O)[C@H]([C@@H](C)CC)n3cc([C@@H](N)Cc4ccc(O)cc4)nn3)CC2)nc(N2CCN(C(=O)[C@H](Cc3cc4ccccc4[nH]3)n3cc([C@@H](N)CC(C)C)nn3)CC2)n1 -105%
COc1ccc2cc1Oc1ccc(cc1)CC1c3c(cc(OC)c4c3Oc3cc5c(cc3O4)CCNC5C2)CCN1C (stereo unspecified) -113%
CCOc1ccc(Nc2c3ccccc3nc3ccccc23)cc1 -58%
